Common to all, as to assay: DAPPL (digital affinity profiling via proximity ligation, sequencing); 10 mM Tris-HCl pH 7.5, 50 mM NaCl, 1 mM DTT, 4% glycerol, room temperature, 30 min; GST-TFs on glutathione beads, 16-mer random dsDNA library, 0.1% formaldehyde crosslink after washing; high values mean tight binding
Common to all, as to conditions: protein: recombinant; tags: N-terminal GST; dsDNA, one strand shown

For one experiment, the target named is T1, ERF (Homo sapiens, UniProt P50548 1-548).
T1 sequence: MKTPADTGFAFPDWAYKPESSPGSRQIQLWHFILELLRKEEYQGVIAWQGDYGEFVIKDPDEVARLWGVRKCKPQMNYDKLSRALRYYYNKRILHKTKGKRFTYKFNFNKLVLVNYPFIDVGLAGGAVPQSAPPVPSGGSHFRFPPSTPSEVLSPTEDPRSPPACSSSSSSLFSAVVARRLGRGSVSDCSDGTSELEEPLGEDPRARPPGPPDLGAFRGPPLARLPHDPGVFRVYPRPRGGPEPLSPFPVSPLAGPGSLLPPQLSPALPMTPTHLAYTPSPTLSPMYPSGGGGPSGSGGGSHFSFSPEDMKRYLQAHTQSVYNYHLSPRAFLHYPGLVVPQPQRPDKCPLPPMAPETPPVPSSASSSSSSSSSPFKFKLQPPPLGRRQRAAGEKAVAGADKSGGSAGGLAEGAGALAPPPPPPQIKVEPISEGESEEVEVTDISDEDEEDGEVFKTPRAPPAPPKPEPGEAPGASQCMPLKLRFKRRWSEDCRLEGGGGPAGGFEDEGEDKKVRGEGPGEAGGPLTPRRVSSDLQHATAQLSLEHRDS
The method, boiled down:
(§1)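 A tag-only sample was pooled with DNA-barcoded human transcription factors that had been expressed in yeast as GST fusions and captured on glutathione beads. The pools were incubated for 30 min at room temperature with 200 nmole of a random double-stranded 16-mer DNA library in Tris/NaCl/DTT/glycerol buffer, then washed, crosslinked with 0.1% formaldehyde, proximity-ligated (BsaI/T4 ligase, 1 h, 37 °C), PCR-amplified and sequenced on an Illumina NextSeq500. Binding signal is each hexamer's read frequency for a factor divided by its frequency for the tag-only sample.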

A further experiment has as its target T2, ETV3L (Homo sapiens, UniProt Q6ZN32 1-361).
T2 sequence: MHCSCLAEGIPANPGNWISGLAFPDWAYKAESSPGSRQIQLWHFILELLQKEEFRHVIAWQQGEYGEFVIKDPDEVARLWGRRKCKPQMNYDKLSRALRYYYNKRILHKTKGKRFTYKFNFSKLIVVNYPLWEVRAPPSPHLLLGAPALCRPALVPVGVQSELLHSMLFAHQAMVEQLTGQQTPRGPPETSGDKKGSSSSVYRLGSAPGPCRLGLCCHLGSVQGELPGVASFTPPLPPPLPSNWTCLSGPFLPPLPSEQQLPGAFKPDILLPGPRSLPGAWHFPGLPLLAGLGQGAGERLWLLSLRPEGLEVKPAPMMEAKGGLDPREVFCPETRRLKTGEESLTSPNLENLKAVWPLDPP
The method, boiled down: as §1

The target of another experiment is T3, ETS2 (Homo sapiens, UniProt P15036 1-469).
T3 sequence: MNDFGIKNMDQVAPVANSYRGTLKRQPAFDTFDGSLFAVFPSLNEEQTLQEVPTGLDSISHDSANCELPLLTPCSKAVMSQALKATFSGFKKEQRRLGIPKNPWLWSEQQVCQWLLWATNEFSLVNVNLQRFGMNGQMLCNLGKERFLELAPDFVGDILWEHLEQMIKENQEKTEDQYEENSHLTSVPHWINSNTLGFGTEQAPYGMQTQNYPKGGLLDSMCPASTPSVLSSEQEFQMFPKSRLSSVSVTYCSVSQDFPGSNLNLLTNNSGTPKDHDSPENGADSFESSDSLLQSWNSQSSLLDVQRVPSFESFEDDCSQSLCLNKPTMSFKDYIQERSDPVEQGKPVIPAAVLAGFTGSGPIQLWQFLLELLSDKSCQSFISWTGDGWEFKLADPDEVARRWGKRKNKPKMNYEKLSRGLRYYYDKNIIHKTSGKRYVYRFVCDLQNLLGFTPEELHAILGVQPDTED
The method, boiled down: as §1

The next experiment has as its target T4, SPDEF (Homo sapiens, UniProt O95238 1-335).
T4 sequence: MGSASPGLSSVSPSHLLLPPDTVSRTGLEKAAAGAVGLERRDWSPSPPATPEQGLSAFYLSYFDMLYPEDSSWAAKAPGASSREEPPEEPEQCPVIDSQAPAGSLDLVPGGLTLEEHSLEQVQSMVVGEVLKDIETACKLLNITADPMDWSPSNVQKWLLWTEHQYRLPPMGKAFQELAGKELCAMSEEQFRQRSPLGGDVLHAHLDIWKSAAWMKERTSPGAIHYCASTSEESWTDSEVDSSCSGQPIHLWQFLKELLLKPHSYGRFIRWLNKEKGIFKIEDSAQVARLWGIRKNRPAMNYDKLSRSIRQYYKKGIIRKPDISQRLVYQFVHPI
The method, boiled down: as §1

The target in another experiment is T5, ELF5 (Homo sapiens, UniProt Q9UKW6-2 1-255).
T5 sequence: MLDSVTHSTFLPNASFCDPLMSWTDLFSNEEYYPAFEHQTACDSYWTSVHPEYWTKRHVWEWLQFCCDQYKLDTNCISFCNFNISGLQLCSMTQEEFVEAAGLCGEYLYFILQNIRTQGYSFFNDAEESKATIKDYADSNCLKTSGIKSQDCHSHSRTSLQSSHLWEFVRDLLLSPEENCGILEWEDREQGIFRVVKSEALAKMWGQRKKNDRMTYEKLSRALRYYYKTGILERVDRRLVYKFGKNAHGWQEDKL
The method, boiled down: as §1

The target in a further experiment is T6, ETV3 (Homo sapiens, UniProt P41162-2 1-143).
T6 sequence: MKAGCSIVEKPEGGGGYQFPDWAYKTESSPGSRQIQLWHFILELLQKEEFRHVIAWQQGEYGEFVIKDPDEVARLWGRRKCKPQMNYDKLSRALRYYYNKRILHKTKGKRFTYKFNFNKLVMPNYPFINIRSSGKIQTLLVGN
The method, boiled down: as §1

Another experiment addresses ETV6 (Homo sapiens, UniProt P41212 1-452). The method, boiled down:
as §1

The target of a further experiment is T7, ETV7 (Homo sapiens, UniProt Q9Y603 1-341).
T7 sequence: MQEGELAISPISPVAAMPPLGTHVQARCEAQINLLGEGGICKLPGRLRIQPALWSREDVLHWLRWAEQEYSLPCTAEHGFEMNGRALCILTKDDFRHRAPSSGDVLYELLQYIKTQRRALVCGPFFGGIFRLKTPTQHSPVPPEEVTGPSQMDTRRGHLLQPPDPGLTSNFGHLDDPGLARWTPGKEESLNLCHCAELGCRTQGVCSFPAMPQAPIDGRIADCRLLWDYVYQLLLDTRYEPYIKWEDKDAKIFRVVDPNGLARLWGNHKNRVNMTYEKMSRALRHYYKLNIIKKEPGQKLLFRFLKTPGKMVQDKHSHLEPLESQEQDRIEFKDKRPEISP
The method, boiled down: as §1

Chain of ETV6 (P41212 whole entry): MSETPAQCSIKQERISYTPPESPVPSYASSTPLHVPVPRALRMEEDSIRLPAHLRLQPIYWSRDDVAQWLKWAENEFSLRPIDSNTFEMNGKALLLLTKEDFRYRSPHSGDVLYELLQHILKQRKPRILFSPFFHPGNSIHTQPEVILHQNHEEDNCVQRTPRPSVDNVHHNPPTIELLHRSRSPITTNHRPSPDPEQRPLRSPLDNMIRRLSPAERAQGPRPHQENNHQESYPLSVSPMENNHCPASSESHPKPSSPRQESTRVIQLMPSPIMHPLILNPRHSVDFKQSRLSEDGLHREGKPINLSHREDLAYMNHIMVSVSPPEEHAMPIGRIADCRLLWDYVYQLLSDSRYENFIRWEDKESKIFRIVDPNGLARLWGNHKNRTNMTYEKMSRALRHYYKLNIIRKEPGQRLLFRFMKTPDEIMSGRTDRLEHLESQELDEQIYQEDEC

TGTGGA: the binding signal in the experiment with ERF was 1.15 fold enrichment (6-mer frequency, TF over GST control); with ETV3L, 1.17 fold enrichment (6-mer frequency, TF over GST control); in the experiment with ETS2, 1.02 fold enrichment (6-mer frequency, TF over GST control); with SPDEF it was 1.1 fold enrichment (6-mer frequency, TF over GST control); with ELF5 it was 1.02 fold enrichment (6-mer frequency, TF over GST control); with ETV3, 1.02 fold enrichment (6-mer frequency, TF over GST control). Besides, the binding signal in the experiment with ETV6 was 1.07 fold enrichment (6-mer frequency, TF over GST control).

For CCGTAA, the binding signal with ERF was 1.08 fold enrichment (6-mer frequency, TF over GST control); with ETV3L it was 1.12 fold enrichment (6-mer frequency, TF over GST control); in the experiment with ETS2, 1.16 fold enrichment (6-mer frequency, TF over GST control); with SPDEF it was 1.2 fold enrichment (6-mer frequency, TF over GST control); with ELF5, 1.22 fold enrichment (6-mer frequency, TF over GST control); with ETV3, 1.12 fold enrichment (6-mer frequency, TF over GST control). In addition, the binding signal with ETV6 is 1.08 fold enrichment (6-mer frequency, TF over GST control).

As to CATGCC, the binding signal in the experiment with ERF is 1.12 fold enrichment (6-mer frequency, TF over GST control); in the experiment with ETV3L, 1 fold enrichment (6-mer frequency, TF over GST control); with ETS2 it was 1.05 fold enrichment (6-mer frequency, TF over GST control); in the experiment with SPDEF, 1.09 fold enrichment (6-mer frequency, TF over GST control); in the experiment with ELF5, 1.05 fold enrichment (6-mer frequency, TF over GST control); in the experiment with ETV3, 1.22 fold enrichment (6-mer frequency, TF over GST control). For the same sequence, the binding signal with ETV6 was 1.15 fold enrichment (6-mer frequency, TF over GST control).

In the case of CGAAAA, the binding signal was 1.17 fold enrichment (6-mer frequency, TF over GST control) in the experiment with ERF; 1.09 fold enrichment (6-mer frequency, TF over GST control) with ETV3L; 1.08 fold enrichment (6-mer frequency, TF over GST control) with ETS2; 1.02 fold enrichment (6-mer frequency, TF over GST control) with SPDEF; 1.17 fold enrichment (6-mer frequency, TF over GST control) with ETV7; 1.08 fold enrichment (6-mer frequency, TF over GST control) in the experiment with ETV6.

For TCGCCG, the binding signal with ERF was 1.38 fold enrichment (6-mer frequency, TF over GST control); with ETV3L, 1.25 fold enrichment (6-mer frequency, TF over GST control); with ETS2, 1.26 fold enrichment (6-mer frequency, TF over GST control); in the experiment with SPDEF, 1.01 fold enrichment (6-mer frequency, TF over GST control); with ELF5 it was 1.15 fold enrichment (6-mer frequency, TF over GST control); with ETV3 it was 1.2 fold enrichment (6-mer frequency, TF over GST control). Moreover, the binding signal with ETV6 was 1.13 fold enrichment (6-mer frequency, TF over GST control).

In the case of CCATTA, the binding signal with ERF is 1.07 fold enrichment (6-mer frequency, TF over GST control); in the experiment with ETV3L it was 1.16 fold enrichment (6-mer frequency, TF over GST control); with ETS2 it was 1.12 fold enrichment (6-mer frequency, TF over GST control); in the experiment with ETV7 it was 1.13 fold enrichment (6-mer frequency, TF over GST control); with ELF5, 1.08 fold enrichment (6-mer frequency, TF over GST control); with ETV3, 1.11 fold enrichment (6-mer frequency, TF over GST control). Also, the binding signal with ETV6 was 1.13 fold enrichment (6-mer frequency, TF over GST control).

AGGGCT: the binding signal was 1.1 fold enrichment (6-mer frequency, TF over GST control) in the experiment with ERF; 1.06 fold enrichment (6-mer frequency, TF over GST control) with ETV3L; 1.02 fold enrichment (6-mer frequency, TF over GST control) in the experiment with ETS2; 1.12 fold enrichment (6-mer frequency, TF over GST control) in the experiment with ETV7; 1.05 fold enrichment (6-mer frequency, TF over GST control) with ELF5; 1.06 fold enrichment (6-mer frequency, TF over GST control) with ETV3. Also, the binding signal with ETV6 was 1.09 fold enrichment (6-mer frequency, TF over GST control).

Source of the values: PMC7862700, “An all-to-all approach to the identification of sequence-specific readers for epigenetic DNA modifications on cytosine”.
